Data on 43 molecules can be found in article PMC4336329 (PLoS ONE, 2015).

The structures appear in SMILES notation. About 14,000 (4.5%) of roughly 310,000 compounds showed an effect of 50% or more. Effects have a minus sign here. This is one part of a sample in which strong results are shown more often than they occur.
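Further: peak tail current of the secondary pulse compared with the same well before compound.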

For this test, the target named is human ether-à-go-go-related gene (hERG) potassium channel (human, UniProt Q12809). Kind of test: primary screen, population patch clamp on CHO cells stably expressing hERG; higher = less effect of the substance.
Sequence of human ether-à-go-go-related gene (hERG) potassium channel (Q12809 whole entry, looked up): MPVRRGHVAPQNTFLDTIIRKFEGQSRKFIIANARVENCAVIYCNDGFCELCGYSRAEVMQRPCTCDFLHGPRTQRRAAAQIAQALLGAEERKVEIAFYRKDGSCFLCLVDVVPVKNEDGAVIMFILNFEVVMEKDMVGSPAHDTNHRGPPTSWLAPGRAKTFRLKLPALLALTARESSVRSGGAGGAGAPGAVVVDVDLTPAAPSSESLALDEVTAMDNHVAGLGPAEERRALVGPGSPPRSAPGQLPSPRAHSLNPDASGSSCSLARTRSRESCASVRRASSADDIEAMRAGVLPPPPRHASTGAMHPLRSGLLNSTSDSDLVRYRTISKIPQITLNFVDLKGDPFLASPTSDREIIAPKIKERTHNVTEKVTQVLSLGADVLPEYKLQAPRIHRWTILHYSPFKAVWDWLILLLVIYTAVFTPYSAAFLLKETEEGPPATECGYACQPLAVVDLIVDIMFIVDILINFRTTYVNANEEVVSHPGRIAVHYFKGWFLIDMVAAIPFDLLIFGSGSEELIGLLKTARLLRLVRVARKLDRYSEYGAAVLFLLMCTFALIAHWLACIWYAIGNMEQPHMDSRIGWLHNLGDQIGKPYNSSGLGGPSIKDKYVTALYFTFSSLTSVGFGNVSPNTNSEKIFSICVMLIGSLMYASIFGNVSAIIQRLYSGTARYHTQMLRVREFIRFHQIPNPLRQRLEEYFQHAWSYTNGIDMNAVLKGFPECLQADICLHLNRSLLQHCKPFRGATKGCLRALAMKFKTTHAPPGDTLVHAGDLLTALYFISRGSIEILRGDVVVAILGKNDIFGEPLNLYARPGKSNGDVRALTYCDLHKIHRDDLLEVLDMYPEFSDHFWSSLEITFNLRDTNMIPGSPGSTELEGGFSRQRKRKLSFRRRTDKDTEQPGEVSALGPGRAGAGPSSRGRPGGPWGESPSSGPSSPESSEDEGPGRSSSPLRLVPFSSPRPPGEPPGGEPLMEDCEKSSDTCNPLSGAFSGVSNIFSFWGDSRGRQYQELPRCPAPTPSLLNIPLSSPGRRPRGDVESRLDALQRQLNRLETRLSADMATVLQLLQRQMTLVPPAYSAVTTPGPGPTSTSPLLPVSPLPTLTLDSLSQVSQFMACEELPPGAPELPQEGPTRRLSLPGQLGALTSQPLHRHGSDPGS
On to `COc1cc(NC(=O)CN2CCN(c3ccccc3F)CC2)c(C)cc1[N+](=O)[O-]`, for which the “hERG current change (%, negative = inhibition) at 10uM” value is 28.2%. In the case of `Cc1csc(=Nc2cccnc2)n1Cc1ccco1` it was -0.17%; in that of `Cc1ccc(NC(=O)C(=O)NNC(=O)c2ccccc2C)cc1Cl`, -5.32%. `O=C(NCCN1CCOCC1)c1ccc(CS(=O)(=O)c2ccc(Br)cc2)o1`: the “hERG current change (%, negative = inhibition) at 10uM” value came to -2.9%. In the case of `COc1ccc(NC(=O)c2ccc(Cl)nc2)cc1S(=O)(=O)N1CCCCC1` it was -59%.

As for `Cc1ccc(Sc2ccc(C(=O)N3CCOCC3)cc2[N+](=O)[O-])cc1`, the “hERG current change (%, negative = inhibition) at 10uM” value was -32.3%. The figure for `Cc1c(OCC(=O)N2C[C@H]3C[C@@H](C2)c2cccc(=O)n2C3)ccc2c3c(c(=O)oc12)CCCC3` is -13.5%. The figure for `COc1ccc(/C=C2/C(=O)N=C(N)N2C)cc1OC` is 7.3%. With `Cc1ccccc1NC(=O)NC1(C(=O)N2CCCC2)CCCCC1`, the “hERG current change (%, negative = inhibition) at 10uM” value was determined as 9.33%.

Consider `COc1ccc(Br)cc1S(=O)(=O)N(CC(=O)N1CCOCC1)c1ccccc1`, for which the “hERG current change (%, negative = inhibition) at 10uM” value was determined as -47%. In the case of `O=C(/C=C/c1ccc(F)cc1)NCCCN1CCN(CCCNC(=O)/C=C/c2ccc(F)cc2)CC1` it was -73.2%; in that of `CC(=O)Nc1ccc(S(=O)(=O)N2CCN=C2C)cc1`, 5.24%; in that of `Cn1c(CNC(=O)c2cccs2)n[nH]c1=S`, 18.1%. In the case of `COc1ccc(CCn2c(=S)[nH]c3cc(C(=O)NCc4ccco4)ccc3c2=O)cc1OC` it was -1.08%. The figure for `COc1cc(NC(=O)c2ccccc2)ccc1NC(=O)c1cc2ccccc2o1` is 25.8%.

In the case of `COc1ccccc1CCNCc1ccc(OC)c(OCc2ccccc2)c1`, the “hERG current change (%, negative = inhibition) at 10uM” value is reported as -71.9%. The figure for `Cc1ccc(CN2CCc3[nH]c(=O)[nH]c(=O)c3C2)cc1` is 17.5%; for `CCC(C)NC(=O)N[C@@H](Cc1ccccc1)C(=O)O` (stereo partly shown) it is -1.98%; for `CCN1CCc2c(C#N)c(NCc3ccccc3)nc(NCCO)c2C1` it is -51.6%. The figure for `Br.C=CCN1C(c2ccc(OCC)cc2)=CS/C1=C(\C#N)c1nnc2n1CCCCC2` is -37.9%; for `O=C(O)c1ccc(-n2cncn2)c([N+](=O)[O-])c1` it is 11.6%. The figure for `COc1ccc(/C=C/c2cc(C(F)(F)F)[nH]c(=O)n2)cc1OC` is -6.91%; for `Cc1ccc2c(c1)nnn2C1CCN(S(=O)(=O)c2ccc(C(=O)NC3CCCC3)cc2)CC1` it is 15.9%. On to `COC(=O)c1[nH]c(C)c(/C(O)=C2\C(=O)C(=O)N(CCN(C)C)C2c2ccccc2OC)c1C` (stereo not shown), for which the “hERG current change (%, negative = inhibition) at 10uM” value was 15.3%. In the case of `Cc1ccc(S(=O)(=O)N2CCN(C(=O)c3ccccn3)CC2)cc1` it was 9.2%; in that of `COc1cccc(OCc2cc(C(=O)N3CCN(c4ccccc4O)CC3)no2)c1`, 4.71%. In the case of `CCN(CC)S(=O)(=O)c1cc(NC(=O)c2cc([N+](=O)[O-])ccc2N2CCOCC2)ccc1C` it was -20.5%; in that of `CCN(C(=S)Nc1ccc(C(C)=O)cc1)C1CCCCC1`, 3.5%. Take `CC(C)N1CCC2(CC1)N=C(c1ccc3c(c1)OCO3)CC(c1cc(Cl)ccc1O)N2` (stereo not shown): the “hERG current change (%, negative = inhibition) at 10uM” value is on record as -67.1%. In the case of `COc1ccc(-c2cc(C(=O)OCC(=O)N3CCCC3)c3ccccc3n2)cc1` it was -19.1%. The figure for `CCN(CC)S(=O)(=O)c1ccc(N2CCN(C)CC2)c(NC(=O)c2cc(=O)c3ccccc3o2)c1` is -18.4%; for `CCOc1cccc(CNCCO)c1OCc1ccc(Cl)cc1.Cl` it is -53.2%. As for `CCN(CC)CCCOC(=O)c1ccc(OC)cc1O.Cl`, the “hERG current change (%, negative = inhibition) at 10uM” value is -40.9%. In the case of `O=C(Nc1ccncc1)C1CCN(S(=O)(=O)c2ccccc2)CC1`, the “hERG current change (%, negative = inhibition) at 10uM” value is reported as 3.04%.

As for `Cc1ccc(C(=O)c2c3ccc([N+](=O)[O-])cc3[n+]([O-])n2CCCC(N)=O)cc1`, the “hERG current change (%, negative = inhibition) at 10uM” value amounted to -36.6%. In the case of `O=C(CCCC(=O)OCC1CCCO1)OCC1CCCO1` (stereo not shown) it was 8.27%. Regarding `CCOC(=O)c1sc(=S)n(C)c1NC(=O)c1ccc(C(C)(C)C)cc1`, the “hERG current change (%, negative = inhibition) at 10uM” value came out at 11.8%. Consider `CC(C)c1ccc(CN(C)CC(O)c2ccccc2)cc1.O=C(O)C(=O)O` (stereo not shown), for which the “hERG current change (%, negative = inhibition) at 10uM” value is on record as -18.9%. In the case of `CCOc1ccc(N(C(=O)CNC(=O)c2ccco2)C(C(=O)NC2CCCC2)c2ccncc2)cc1` (stereo not shown) it was -10.7%; in that of `CCCCCCCCCCOC(=O)Cn1c(COc2ccc(Cl)cc2)[n+](C)c2ccccc21.[Cl-]`, -76.2%.

As to `Cc1ccc2c(c1)N(C(=O)CCC(=O)NCCCN1CCC(Cc3ccccc3)CC1)CCO2`, the “hERG current change (%, negative = inhibition) at 10uM” value is recorded as -77.1%. Take `COc1cc(C(CCN2CCCC2)c2c(OC)cc(OC)c3c(-c4ccccc4)cc(=O)oc23)cc(OC)c1OC` (stereo not shown): the “hERG current change (%, negative = inhibition) at 10uM” value is on record as -70.8%. In the case of `Cc1cc2cc(C#N)c(NCCNC(=S)NCCCN3CCOCC3)nc2cc1C` it was -24.5%.
